Records with an inconclusive call do not appear. Calls of active or inactive are those of the source. Calls follow the shape of the dose curve; as a rule, active = well fitted inhibition curve with a large enough effect; inconclusive = small, poorly fitted or top-dose-only effect; inactive = flat fitted curve, though single readings scatter.

Here are results for 15 molecules from PubChem BioAssay (NCATS).
Potency is read from the fitted curve at half-maximal effect.

The test system of the assay is TAB165. As to the kind of experiment: qHTS profiling for inhibitors of Plasmodium falciparum proliferation (AID 504749). Also: nearly all actives have a fitted effect of over 60% in size. Conditions: P. falciparum in erythrocytes, SYBR Green DNA, 72 h; series mostly up to 28.7 µM. In a few lines: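 Readout was DNA-dye fluorescence from lysed cultures, ex 485/em 535 nm. Parasitized red cells had grown 72 h with compound; data scaled between 0.29 uM artemisinin and DMSO wells and corrected using vehicle-only plates.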
`C[C@](N)(Cc1ccc(O)cc1)C(=O)O`: the Potency result is “inactive”. As for `Cc1c(O)cccc1C(=O)N[C@@H](CSc1ccccc1)[C@H](O)CN1C[C@H]2CCCC[C@H]2C[C@H]1C(=O)NC(C)(C)C`, the figure is 10 µM (active); as for `CSc1ccc2c(c1)C(N1CCN(C)CC1)Cc1ccccc1S2` (stereo not given), 12.6 µM (active); as for `CC(=O)c1ccc2c(c1)N(CCCN(C)C)c1ccccc1S2`, “inactive”.

Turning to `CCN(CC)CCSC(=O)C(c1ccccc1)c1ccccc1`, the Potency entry is “inactive”. As for `CCCCN(CCCC)CC(O)c1cc(Cl)cc2c1-c1ccc(Cl)cc1/C2=C/c1ccc(Cl)cc1` (stereo not given), the figure is 0.0079 µM (active); as for `C=Cc1c(C)c2cc3[nH]c(cc4nc(cc5nc(cc1[nH]2)C(C)=C5CCC(=O)O)C(CCC(=O)O)=C4C)c(C)c3C=C`, “inactive”; as for `CC1=C(/C=C/C(C)=C/C=C/C(C)=C/C(=O)O)C(C)(C)CCC1`, “inactive”.

In the case of `COCCOC(=O)C1=C(C)NC(C)=C(C(=O)OC/C=C/c2ccccc2)C1c1cccc([N+](=O)[O-])c1` (stereo not given), the Potency is 12.6 µM (active).

For `CNCCC(Oc1ccc(C(F)(F)F)cc1)c1ccccc1` (stereo not given), the Potency was 11.2 µM (active). As for `CCN(CC)CCNC(=O)c1c(C)[nH]c(/C=C2\C(=O)Nc3ccc(F)cc32)c1C`, the figure is 7.08 µM (active).

In the case of `CC(=O)Oc1ccc(C2(c3ccc(OC(C)=O)cc3)C(=O)Nc3ccccc32)cc1`, the Potency result is “inactive”. As to `CN1CCN(C2Cc3ccccc3Sc3ccc(Cl)cc32)CC1` (stereo not given), the Potency was 12.6 µM (active). As for `COC(=O)C1=C(C)NC(C)=C(C(=O)OC)C1c1ccccc1[N+](=O)[O-]`, the entry is “inactive”. As for `CN(C)CCCN1c2ccccc2Sc2ccc(Cl)cc21`, the figure is 8.91 µM (active).
